DAX1 inh-1: inhibitors of human orphan nuclear receptor DAX1 (NR0B1); AID 504766; inhibition, % at 6.75 µM; 340,000 tested, 0.99% active; HEK293 Gal4-DAX1 luciferase reporter, luminescence;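 active = inhibition above the mean over all tested compounds plus 3 SD, cut at about 4.2% in these data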;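 note: 0% = DAX1-transfected cells with DMSO and 100% = empty-vector control cells with DMSO; inhibition shows as a rise in luminescence from relieved DAX1 repression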
DAX1 inh-2: inhibitors of DAX1 repression of SF-1 activated StAR promoter; HEK293T StAR-luciferase reporter, SF-1/DAX-1 repression relief; inhibition, % at 6.8 µM; 370,000 tested, 1.1% active;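 active = inhibition above the mean over all tested compounds plus 3 SD, cut at about 3.6% in these data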;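 note: 0% = DAX-1 cells with DMSO and 100% = cells lacking DAX-1 with DMSO; higher inhibition means more luminescence from relief of DAX-1 repression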
hcDAF-12 act: activators of H. contortus DAF-12 nuclear receptor. HEK293 hcDAF-12 lit1-tk-luc reporter, luminescence; 0% DMSO, 100% Δ7-dafachronic acid. activation, % at 6.8 µM. 370,000 tested, 1.4% active. AID 652067;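 active = activation above the mean of all tested compounds plus 3 SD, cut at about 5.5% in these data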;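 note: 100% = response to 3 µM Δ7-dafachronic acid high control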
ssDAF12 agonist: activates DAF-12 receptor from parasite S. stercoralis; HEK293 ssDAF-12/GRIP1 lit1-tk-luc reporter, luminescence; % of 3 µM dafachronic acid response; activation, % at 6.8 µM; 370,000 tested, 1% active;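 active = activation above the mean over all tested compounds plus 3 SD, cut at about 0.9% in these data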;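 note: 0% = DMSO-only wells and 100% = 3 µM delta7-dafachronic acid wells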
hgDAF12 agonist: activates the H. glycines DAF-12 receptor ligand-binding domain | HEK293 GAL4-hgDAF12 UAS-luciferase reporter, agonist luminescence; normalized to butyrate control | activation, % at 6.8 µM | 370,000 tested, 1.8% active;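 active = activation above a cutoff set at the mean of all screened compounds plus 3 SD, cut at about 10% in these data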;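 note: 0% = DMSO wells and 100% = sodium butyrate wells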
DAX1 inh confirm: NR0B1 (human) inhibition, confirmation | shares compounds with DAX1 inh-2 | inhibition, % at 6.8 µM | 2,400 tested, 87% active | AID 652134 | HEK293T StAR-promoter luciferase reporter, SF-1/DAX-1 repression;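 active = inhibition above the average of every tested compound plus 3 SD, cut at about 3.8% in these data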;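 note: 0% = DAX-1 cells with DMSO and 100% = no DAX-1 control cells with DMSO; active compounds raise luminescence by relieving repression of the StAR reporter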
Target sequence (P51843 whole entry, looked up): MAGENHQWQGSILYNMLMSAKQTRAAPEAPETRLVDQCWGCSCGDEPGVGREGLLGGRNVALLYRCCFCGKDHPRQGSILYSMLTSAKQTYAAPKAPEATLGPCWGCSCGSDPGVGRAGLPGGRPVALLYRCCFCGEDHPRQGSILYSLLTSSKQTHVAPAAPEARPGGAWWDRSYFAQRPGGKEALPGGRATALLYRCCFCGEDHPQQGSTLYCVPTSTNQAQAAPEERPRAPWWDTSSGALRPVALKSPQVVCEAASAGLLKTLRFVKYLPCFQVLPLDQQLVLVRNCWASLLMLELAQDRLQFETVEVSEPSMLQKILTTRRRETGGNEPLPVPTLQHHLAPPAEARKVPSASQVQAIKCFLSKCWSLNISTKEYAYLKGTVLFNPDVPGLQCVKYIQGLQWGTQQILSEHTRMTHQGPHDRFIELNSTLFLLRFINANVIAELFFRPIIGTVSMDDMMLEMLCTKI
SF1 AF2mut Luc: nonselective inhibitor or artifact in SF-1 mutant DAX1 counter-screen; 2,400 tested, 78% active; AID 652136; HEK293 StAR-luciferase, SF-1 AF2 mutant, luminescence; inhibition, % at 6.8 µM; shares compounds with DAX1 inh-2;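 active = inhibition above the mean of all tested compounds plus 3 SD, cut at about 3% in these data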;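 note: 0% = DAX-1 transfected cells with DMSO and 100% = cells without DAX-1 with DMSO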
* = called active by the depositor. Hits are enriched below; roughly 4.1% of the tested compounds scored in any of these assays.

Cc1ccc2nc(-c3cccc(Cl)c3)c(Cc3cccc(F)c3)n2c1 was read as DAX1 inh-2 4.8*, hcDAF-12 act 2, ssDAF12 agonist -1, hgDAF12 agonist 5, DAX1 inh confirm 2 and SF1 AF2mut Luc 2.
Screening CC(=O)N(O)c1ccc(C=Cc2ccccc2)cc1 returned DAX1 inh-2 0, hcDAF-12 act 4, ssDAF12 agonist -1 and hgDAF12 agonist 6.
For CCN1CCN(Cc2ccc(NC(=O)Nc3ccccc3Cl)cc2)CC1 the results were DAX1 inh-1 4.6*, DAX1 inh-2 5.4*, hcDAF-12 act 3, ssDAF12 agonist 0, hgDAF12 agonist 11*, DAX1 inh confirm 11* and SF1 AF2mut Luc 8.6*.
For COC(=O)NCN1C(=O)C2C3C=CC(C3)C2C1=O (stereo unspecified) the results were DAX1 inh-1 -1, DAX1 inh-2 0, hcDAF-12 act -1, ssDAF12 agonist -1 and hgDAF12 agonist 1.
CCOC(=O)c1cc2c(s1)-c1ccccc1CC2 was read as DAX1 inh-1 2, DAX1 inh-2 2, hcDAF-12 act 6.4*, ssDAF12 agonist 1 and hgDAF12 agonist 5.
`CCOc1cccc(-c2nnc(SCC(=O)Nc3ccc4c(c3)OCO4)n2N)c1` gave DAX1 inh-2 -2, hcDAF-12 act -1, ssDAF12 agonist -1 and hgDAF12 agonist -3.
For O=C(Nc1cccc(C(F)(F)F)c1)c1cc[n+]([O-])cc1 the results were DAX1 inh-1 -1, DAX1 inh-2 0, hcDAF-12 act -1, ssDAF12 agonist -1 and hgDAF12 agonist -2.
Cc1cccc(Nc2ccc([N+](=O)[O-])cc2C(=O)O)c1 was read as DAX1 inh-1 1, DAX1 inh-2 1, hcDAF-12 act -1, ssDAF12 agonist 0 and hgDAF12 agonist 1.
Cc1ccc(CN2CCN(CCC(C)C)C(CCO)C2)s1 (stereo unspecified) was read as DAX1 inh-1 -1, DAX1 inh-2 0, hcDAF-12 act 0, ssDAF12 agonist -1 and hgDAF12 agonist 0.
`Cc1cccc(N/N=C2/COC(C)(C)CC2=O)c1` gave DAX1 inh-1 1, DAX1 inh-2 3, hcDAF-12 act 5, ssDAF12 agonist 0 and hgDAF12 agonist 13*.
Screening Cc1cccc(C2Nc3ccccc3C(=O)N2NC(=O)c2ccc([N+](=O)[O-])cc2)n1 (stereo unspecified) returned DAX1 inh-1 1, DAX1 inh-2 0, hcDAF-12 act -2, ssDAF12 agonist -1 and hgDAF12 agonist -2.
Screening Cc1ccc(NC(=O)CCC(=O)c2cccs2)c(Br)c1 returned DAX1 inh-1 2, DAX1 inh-2 8.0*, hcDAF-12 act 3, ssDAF12 agonist 0, hgDAF12 agonist 7, DAX1 inh confirm 7.6* and SF1 AF2mut Luc 5.5*.
`O=C(Cc1ccc(Br)cc1)NC1CCCCC1` gave DAX1 inh-1 1, DAX1 inh-2 0, hcDAF-12 act 1, ssDAF12 agonist -2 and hgDAF12 agonist 0.
Screening COC(=O)C1=C(C)N(Cc2cccc(C(F)(F)F)c2)C(=NCc2ccccc2C(F)(F)F)NC1c1cccc(C(F)(F)F)c1 (stereo unspecified) returned DAX1 inh-2 0, hcDAF-12 act -2, ssDAF12 agonist 0 and hgDAF12 agonist 1.
Screening COC(=O)c1cc(=O)c2c([N+](=O)[O-])ccc(OC)c2o1 returned DAX1 inh-1 4.6*, DAX1 inh-2 0, hcDAF-12 act -2, ssDAF12 agonist -1 and hgDAF12 agonist -1.
Screening CCN(CC)CCOC(=O)c1ccc(NC(=O)CCCN2C(=O)/C(=C/c3cccs3)SC2=S)cc1 returned DAX1 inh-1 1, DAX1 inh-2 6.2*, hcDAF-12 act 0, ssDAF12 agonist -1, hgDAF12 agonist 0, DAX1 inh confirm 8.5* and SF1 AF2mut Luc 5.4*.
Screening CC(=O)OCCCN1C(=O)CCC12CCC(C)CC2 (stereo unspecified) returned DAX1 inh-2 -1, hcDAF-12 act -2, ssDAF12 agonist -1 and hgDAF12 agonist -2.
`COC(=O)[C@]12C[C@H](CC(=O)N3CCCC3)C(=O)N(Cc3cccc4ccccc34)C1=C[C@H](C(C)C)O[C@@H]2C1CC1` gave DAX1 inh-2 -1, hcDAF-12 act 0, ssDAF12 agonist -1 and hgDAF12 agonist 2.
CCc1ccc(N2CC34C=CC(O3)C(C(=O)OC(C)C)C4C2=O)cc1 (stereo unspecified) was read as DAX1 inh-1 1, DAX1 inh-2 0, hcDAF-12 act -1, ssDAF12 agonist -1 and hgDAF12 agonist 0.
CC(C)(C)c1ccc(C(=O)Nc2nnc(SCC(=O)NCC3CCCO3)s2)cc1 (stereo unspecified) was read as DAX1 inh-1 -1, DAX1 inh-2 11*, hcDAF-12 act 5, ssDAF12 agonist 0, hgDAF12 agonist 10, DAX1 inh confirm 8.9* and SF1 AF2mut Luc 6.1*.
Screening COc1ccc(/C=N/NC(=O)c2cccc(Br)c2)cc1CN1CCOCC1 returned DAX1 inh-1 1, DAX1 inh-2 0, hcDAF-12 act -2, ssDAF12 agonist -1 and hgDAF12 agonist 1.
For CCN(CC)C1CCN(Cc2cn[nH]c2-c2ccc(OC)c(F)c2)C1 (stereo unspecified) the results were DAX1 inh-2 0, hcDAF-12 act 0, ssDAF12 agonist -1 and hgDAF12 agonist 5.
Screening O=C1C(=Cc2cccs2)C(=O)c2ccccc21 returned DAX1 inh-1 0, DAX1 inh-2 0, hcDAF-12 act -1, ssDAF12 agonist -1 and hgDAF12 agonist 0.
`CCOC(=O)c1sc(=NC(=O)c2ccc(F)cc2)n(C)c1C` gave DAX1 inh-1 1, DAX1 inh-2 6.8*, hcDAF-12 act 6.0*, ssDAF12 agonist 0, hgDAF12 agonist 7, DAX1 inh confirm 15* and SF1 AF2mut Luc 7.4*.
Screening O=C(NCC1CCCO1)c1ccc(-c2ccccc2Cl)o1 (stereo unspecified) returned DAX1 inh-1 2, DAX1 inh-2 7.3*, hcDAF-12 act 3, ssDAF12 agonist 0, hgDAF12 agonist 13*, DAX1 inh confirm 11* and SF1 AF2mut Luc 6.0*.
Screening COC(=O)[C@]12C[C@H](CC(=O)N3CCSCC3)C(=O)N(Cc3ccccc3)C1=C[C@H](C1CCCC1)O[C@@H]2C returned DAX1 inh-2 -1, hcDAF-12 act 1, ssDAF12 agonist -1 and hgDAF12 agonist -1.

Compound activity deposited in PubChem by The Scripps Research Institute Molecular Screening Center.
